We go through 40 molecules from PubChem BioAssay (EPA / NIEHS).

The structures appear in SMILES notation. Calls of active or inactive are those of the source. Rule for the calls: active = hit-call score of the fitted dose curve at least 0.9, where 1 is the maximum; inactive = score below 0.9.

One may read the AC50 as the concentration at which the activity in the assay is half-maximal.

This experiment is described as follows: APR_HepG2_StressKinase_1hr: Apredica 1-hour HepG2 Assay for Stress Kinase (AID 2282906). The conditions noted are these: HepG2 stress kinase (phospho-c-Jun) imaging, actives raise or lower the signal. As to the method: APR_HepG2_1hr is a cell-based, multiplexed-readout assay that uses HepG2, a human liver cell line, with measurements taken at 1 hour after chemical dosing in a 384-well plate.APR_HepG2_StressKinase_1hr is one of 10 assay component(s) measured or calculated from the APR_HepG2_1hr assay. It is designed to make measurements of enzyme activity, a form of enzyme reporter, as detected with fluorescence intensity signals by HCS Fluorescent Imaging technology.Data from the assay component APR_HepG2_StressKinase_1hr was analyzed into 1 assay endpoint. This assay endpoint, APR_HepG2_StressKinase_1hr, was analyzed with bidirectional fitting relative to DMSO as the negative control and baseline of activity. Using a type of enzyme reporter, measures of protein for gain or loss-of-signal activity can be used to understand the signaling at the pathway-level as they relate to the gene . Furthermore, this assay endpoint can be referred to as a primary readout, because this assay has produced multiple assay endpoints where this one serves a signaling function. To generalize the intended target to other relatable targets, this assay endpoint is annotated to the cell cycle intended target family, where the subfamily is stress response.
Cells were treated with dimethyl sulfoxide (DMSO) as a solvent control at a final concentration of 0.5% v/v or with compounds in DMSO with a resulting final DMSO concentration of 0.5% v/v. Compound treatment was done at concentrations of 0.39, 0.78, 1.56, 3.12, 6.24, 12.5, 25, 50, 100, and 200 uM in duplicate on each plate. Cells were treated with compounds for 1, 24, or 72 hr. Carbonyl […] m-chloro-phenylhydrazone (CCCP) and taxol were used as positive controls for mitochondrial function and cytoskeletal stability, respectively; DMSO served as the negative control for this experiment. Cells were fixed by the direct addition of 50 uL formaldehyde in Hank's Balanced Salt Solution (HBSS) to a final concentration of 3.7%. After incubation in the fixation medium for 30 min at room temperature (293-298 K), cells were rinsed twice with HBSS and treated with cell permeabilization buffer (16 uL of 0.5% Triton X-100) for 10 min at room temperature (293-298 K) before labeling. For mitochondrial membrane potential and mitochondrial measurements, pre-fixed cells were incubated with 50 uL of MitoTracker Red CMXRos (Invitrogen) at a concentration of 250 nM for 30 min before fixation. In the remaining cases, post-fixed cells were labeled by incubation with a multiplexed mixture of primary antibodies in HBSS for 60 min at room temperature (293-298 K) to detect immunoreactivity of c-Jun (1:500), phospho-histone H3 (1:100), phospho-histone H2A.x (1:200), p53 (1:400), alpha-tubulin (1:200) and Hoechst 33342 (2 ug/mL). Cells were labeled for multiplexed imaging on two separate plates: a) Hoechst 33342, MitoTracker Red, phospho-histone H3, and alpha-tubulin, and b) Hoechst 33342, phospho-histone H2A.x, and c-Jun. A final rinse with HBSS (50 uL) was performed before analysis. The primary and secondary antibodies for the proteins were phospho-histone H3 (rabbit anti-phospho-histone H3 and FITC-donkey anti-rabbit IgG), phospho-histone H2A.x (mouse anti-phospho-histone H2A.x and FITC-donkey anti-mouse IgG), c-Jun (rabbit anti-phospho-c-Jun and Cy3-donkey anti-rabbit IgG), p53 (sheep anti-p53 and Cy5-donkey anti-sheep IgG), alpha-tubulin (mouse anti-alpha-tubulin and Cy5-donkey anti-mouse IgG). These antibodies are available as the CellCiphr HepG2 assay kit (Millipore).Digital images of each well were captured using a Cellomics ArrayScan VTI (Thermo Scientific Cellomics) (0.8 NA objective, 0.63x optical coupler, and XF-93 filter set) at 20x magnification. The images were acquired using the autofocus feature of the ArrayScan instrument, which entails the following steps. First, the camera focuses on channel 1 (Hoechst 33342), where nuclei are identified. Second, a Z offset of 1 um is used for capturing mitochondria (MitoTracker Red). […]
For `CCCC1COC(Cn2cncn2)(c2ccc(Cl)cc2Cl)O1` (stereo not given), the outcome was inactive.
Regarding `COC(=O)C=C(C)OP(=O)(OC)OC`, the molecule was classed as inactive.
On the same count and under the same terms, the value for `COc1nc(C)nc(NC(=O)NS(=O)(=O)c2ccccc2CCC(F)(F)F)n1` was “inactive”; that for `CON(C)C(=O)Nc1ccc(Cl)c(Cl)c1` was “inactive”.
Still for that read-out and setting: the value for `N#Cc1cc(Br)c(O)c(Br)c1` was “inactive”.
Same read-out and setting: the value for `O=C(O)COc1nc(Cl)c(Cl)cc1Cl` was “inactive”; that for `COc1nc(C)nc(NC(=O)NS(=O)(=O)c2ccccc2Cl)n1` was “inactive”.
`CC1COC(Cn2cncn2)(c2ccc(Oc3ccc(Cl)cc3)cc2Cl)O1` (stereo not given): the molecule was called inactive.
Consider `O=C(Nc1ccccc1)Nc1ccnc(Cl)c1`, for which the outcome was inactive.
As for `N#Cc1nn(-c2c(Cl)cc(C(F)(F)F)cc2Cl)c(N)c1S(=O)C(F)(F)F` (stereo not given), the outcome was inactive.
`CCc1nn(C)c(C(=O)NCc2ccc(C(C)(C)C)cc2)c1Cl`: the AC50 is 9.39 µM (active).
As to `CCCN(CCC)c1c([N+](=O)[O-])cc(S(N)(=O)=O)cc1[N+](=O)[O-]`, the call was inactive.
On to `CC(Oc1ccc(Cl)cc1Cl)C(=O)O` (stereo not given), for which the result was inactive.
With `CNC(=O)ON=CC(C)(C)SC`, the molecule was classed as inactive.
As to `CNC(=S)S`, the result was inactive.
For the molecule `COc1cnc(OC)n2nc(NS(=O)(=O)c3c(OCC(F)F)cccc3C(F)(F)F)nc12`, the molecule was called inactive.
Same read-out and setting: the value for `COC(=O)c1ccccc1C(=O)OC` was “inactive”; that for `CCCCNC(=O)OCC#CI` was “inactive”.
The same measure, in the same setting: the value for `O=C(O)c1nc(Cl)ccc1Cl` was “inactive”.
On the same count and under the same terms, the value for `COc1nc(NC(C)C)nc(NC(C)C)n1` was “inactive”.
As for `C=CCC1=C(C)[C@@H](OC(=O)[C@@H]2[C@@H](C=C(C)C)C2(C)C)CC1=O`, the molecule was called inactive.
For the molecule `CCOC(=O)C(Cl)Cc1cc(-n2nc(C)n(C(F)F)c2=O)c(F)cc1Cl` (stereo not given), the result was inactive.
Still for that read-out and setting: the value for `CS/C(C)=N/OC(=O)N(C)SN(C)C(=O)O/N=C(\C)SC` was “inactive”; that for `Fc1ccc(Oc2ccnc3cc(Cl)cc(Cl)c23)cc1` was “inactive”; that for `CCON=C(CC)C1=C(O)CC(c2c(C)cc(C)cc2C)CC1=O` (stereo not given) was “inactive”.
Take `CCOP(=S)(OCC)SCn1c(=O)oc2cc(Cl)ccc21`: the call was inactive.
As for `C=CCC1=C(C)C(OC(=O)C2C(C=C(C)C)C2(C)C)CC1=O` (stereo not given), the molecule was classed as inactive.
Still for that read-out and setting: the value for `Cc1c(F)c(F)c(COC(=O)C2C(/C=C(\Cl)C(F)(F)F)C2(C)C)c(F)c1F` (stereo not given) was “inactive”.
Same read-out and setting: the value for `CCCCNC(=O)n1c(NC(=O)OC)nc2ccccc21` was “inactive”; that for `CCCCC(CC)COC(=O)c1ccccc1C(=O)OCC(CC)CCCC` (stereo not given) was “inactive”; that for `COP(=S)(OC)Oc1nc(Cl)c(Cl)cc1Cl` was “inactive”.
As to `CC1=C(C(=O)Nc2ccccc2)SCCO1`, the call was inactive.
On the same count and under the same terms, the value for `C=CC1(C)OC(=O)N(c2cc(Cl)cc(Cl)c2)C1=O` (stereo not given) was “inactive”.
For `Cc1ccc(-c2c(Cl)nc(C#N)n2S(=O)(=O)N(C)C)cc1`, the molecule was classed as inactive.
The same measure, in the same setting: the value for `CCOc1cc(Oc2ccc(C(F)(F)F)cc2Cl)ccc1[N+](=O)[O-]` was “inactive”; that for `Cc1cc(Cl)ccc1OCC(=O)O` was “inactive”.
The same measure, in the same setting: the value for `OC(c1ccc(Cl)cc1)(c1cncnc1)c1ccccc1Cl` (stereo not given) was “inactive”; that for `Oc1ccccc1-c1ccccc1` was “inactive”.
Same read-out and setting: the value for `CCCCOC(=O)c1ccccc1C(=O)OCCCC` was “inactive”; that for `CO/C=C(/C(=O)OC)c1ccccc1Oc1cc(Oc2ccccc2C#N)ncn1` was “inactive”.
